NPR1 antag: Natriuretic polypeptide receptor (hNpr1) antagonism - Primary qHTS. 76,000 tested, 1.6% active. AID 1347048, 2019. Potency, µM (highest dose often 46.3 µM), hits mostly inhibitors. HEK293 hNpr1 GloSensor cGMP, ANP-stimulated luminescence; calls by dose curve; further: nearly all actives have a fitted effect of over 60% in size
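HEK293 cells stably expressing human Npr1 and cGMP GloSensor pGS-40F, loaded 2 h with 2% GloSensor reagent, given compound 30 min at room temperature. Luminescence read before and 20 min after 0.1 nM hNppA.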
HEK293 tox: Cytotoxic Profiling in HEK 293 Cell Line of Diverse Libraries Using Quantitative High-Throughput Screening; HEK 293 viability, ATP luminescence (CellTiter-Glo), 48-72 h; Potency, µM (doses to about 115 µM), most hits filed as inhibitors; 94,000 tested, 6.6% active; AID 1345083, 2018; further: nearly all actives have a fitted effect of over 60% in size
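HEK 293 seeded at 250 cells/well receive compound via pintool. After 48 or 72 hr at 37 degree Celsius, 5% CO2 and 95% humidity, CellTiter-Glo is dispensed and luminescence read following 10 min at room temperature.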
3T3 cytotox: Cytotoxic Profiling in NIH 3T3 Cell Line of Diverse Libraries Using Quantitative High-Throughput Screening. NIH 3T3 viability, CellTiter-Glo ATP luminescence, 48-72 h. Potency, µM (series often up to 96.7 µM), most hits filed as inhibitors. 94,000 tested, 4.3% active; further: nearly all actives have a fitted effect of over 55% in size
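First NIH 3T3 cells are plated at 400 cells/well; next compound is pinned in; then plates incubate 48 or 72 hr at 37 °C; finally CellTiter-Glo is added and luminescence read after 10 min.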
Luciferase inh: Firefly luciferase inhibition profiling of diverse chemical library using quantitative high-throughput screening. 76,000 tested, 2.5% active. Luciferin 4-monooxygenase (Photinus pyralis), P08659. purified P. pyralis luciferase, luminescence, biochemical. Potency, µM (doses to about 115 µM), most hits filed as inhibitors. AID 1347043, 2019; further: nearly all actives have a fitted effect of over 65% in size
Target sequence (P08659 whole entry, looked up): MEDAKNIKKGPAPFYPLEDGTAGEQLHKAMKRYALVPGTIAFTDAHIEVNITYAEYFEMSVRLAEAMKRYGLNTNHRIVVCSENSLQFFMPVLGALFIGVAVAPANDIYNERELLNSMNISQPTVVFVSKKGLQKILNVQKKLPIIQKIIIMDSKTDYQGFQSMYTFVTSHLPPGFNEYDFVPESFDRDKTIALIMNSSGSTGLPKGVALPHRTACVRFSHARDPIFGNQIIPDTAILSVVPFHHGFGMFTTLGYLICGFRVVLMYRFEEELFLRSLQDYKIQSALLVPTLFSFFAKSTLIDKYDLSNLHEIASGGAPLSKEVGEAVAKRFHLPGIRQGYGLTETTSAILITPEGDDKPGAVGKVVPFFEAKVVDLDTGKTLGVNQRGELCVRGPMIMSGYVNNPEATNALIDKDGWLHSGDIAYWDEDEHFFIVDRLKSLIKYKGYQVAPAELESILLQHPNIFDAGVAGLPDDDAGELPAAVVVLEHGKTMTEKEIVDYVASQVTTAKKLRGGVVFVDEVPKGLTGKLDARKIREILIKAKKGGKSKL
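Biochemical qHTS: compound (6-point titration) added to 10uM D-luciferin plus 10uM ATP in Tris acetate pH 7.5 buffer with Mg, Tween-20 and BSA, then purified enzyme at 10nM; light output imaged.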
Large screens that a line does not name were inactive. In the library only some 11% were active in any assay of this set; here they are far more common. Unless noted, the call rests on the fitted dose curve; in most records, active means well fitted curve in the direction sought with a large enough effect; inconclusive means small, poorly fitted or top-dose-only effect, or another doubt; inactive means no such curve, though single readings can be large; an effect the other way counts as inactive or inconclusive.

CCOC(=O)CN1Cc2ccccc2N(CC(O)COc2ccc(OC)cc2)CCC1=O (stereo unspecified)	HEK293 tox inconclusive (no result: NPR1 antag, Luciferase inh)
CC(C)NC(=O)N1CCNc2cnc(Nc3cccc(F)c3)nc2C1	NPR1 antag inconclusive, HEK293 tox inconclusive, 3T3 cytotox inconclusive
Cc1nn(-c2ccccc2)c2c1C(C1CC1)N(C1CN(C(=O)Cc3cccc(Cl)c3)C1)C2=O (stereo unspecified)	HEK293 tox 25.1µM, 3T3 cytotox inconclusive (no result: NPR1 antag, Luciferase inh)
CC(C)(C)CN1Cc2cc3c(cc2N(CC(O)COC(C)(C)C)CCC1=O)OCO3 (stereo unspecified)	3T3 cytotox inconclusive (no result: NPR1 antag, Luciferase inh)
O=C(NCCCc1ccccc1)c1nc2sccn2c1-c1cccc(C(F)(F)F)c1	HEK293 tox 50µM, 3T3 cytotox inconclusive (no result: NPR1 antag, Luciferase inh)
O=C(Nc1ccc(Cl)cc1)N1CCCC(c2nn(-c3ccccn3)c(=O)[nH]2)C1 (stereo unspecified)	HEK293 tox 40µM, 3T3 cytotox 35µM (no result: NPR1 antag, Luciferase inh)
COc1cncc(Nc2cnc3ccc(-c4ccccc4)nn23)c1	3T3 cytotox inconclusive
CCN1c2cc(C(=O)Nc3cccc(C)c3)ccc2C(=O)N2CCCCC21 (stereo unspecified)	HEK293 tox 31.6µM, 3T3 cytotox 35.5µM
COc1ccc(-c2cc(-c3cccc(OC)c3OC)cn3cncc23)cc1	HEK293 tox 89.1µM, 3T3 cytotox inconclusive, Luciferase inh inconclusive
CCC1Oc2ccc(NC(=O)c3c(F)cccc3F)cc2CN(Cc2ccc3c(c2)OCO3)C1=O (stereo unspecified)	HEK293 tox inconclusive, 3T3 cytotox inconclusive
CC(C)N[C@H]1C[C@@H](Cc2cc(CC3CCCCC3)on2)C1(C)C	HEK293 tox 31.6µM, 3T3 cytotox 44.7µM
COc1ccc(CN2C(=O)[C@@H]3C[C@@H](CN3CC3CC3)Oc3ccccc32)cc1	HEK293 tox inconclusive, 3T3 cytotox 79µM
COc1ccc(-c2nn(-c3ccccc3)cc2CN2C[C@@H](C)O[C@@H](C)C2)c(F)c1	HEK293 tox inconclusive
NC(=O)Cc1c[nH]c2ncc(-c3cccc(F)c3)cc12	3T3 cytotox 89µM
Cc1ccc(C(=O)NC2CCCN(c3cc(-c4ccccc4)[nH]n3)C2)s1 (stereo unspecified)	HEK293 tox inconclusive, 3T3 cytotox inconclusive, Luciferase inh inconclusive
O=C(c1ccccc1F)N1CCC2(CC1)Cc1ccccc1NC2=O	HEK293 tox 50µM, 3T3 cytotox inconclusive
COc1ccc(Cn2cc(-c3ccc(F)c(C(N)=O)c3)cn2)cc1	HEK293 tox inconclusive, 3T3 cytotox inconclusive
Cc1noc(C)c1-c1cc2cc(CO)oc2c(NCCOc2ccccc2)n1	HEK293 tox inconclusive, 3T3 cytotox inconclusive
O=C1CC(c2ccccc2)N(C(=O)CNC(=O)c2[nH]nc3c2COc2ccccc2-3)CCCCCN1 (stereo unspecified)	HEK293 tox 32µM, 3T3 cytotox inconclusive
O=C(c1cc2ccccc2[nH]1)N1C[C@@H](CO)[C@H](c2nc(C3CC3)no2)C1	HEK293 tox inconclusive, 3T3 cytotox inconclusive
O=C1CO[C@H]2CCN(Cc3ccccc3F)CC[C@@H]2N1CCN1CCCC1	3T3 cytotox inconclusive
CNC(=O)c1cc(C2CC2)nc2onc(C3CCCN(C(=O)c4ccccc4Cl)C3)c12 (stereo unspecified)	HEK293 tox inconclusive (no result: NPR1 antag, Luciferase inh)
CN(Cc1ccc(-c2ccccc2)cc1)S(C)(=O)=O	HEK293 tox inconclusive, 3T3 cytotox inconclusive, Luciferase inh 14µM
O=C(c1ccccc1)N1CCCN(Cc2ccc3c(c2)OCO3)c2ccccc21	HEK293 tox 35µM, 3T3 cytotox inconclusive
Cc1cc(Cn2cc3c4c(cccc42)[C@H](CC(C)C)N[C@H](C(=O)NCCN2CCCC2)C3)no1	HEK293 tox 28.2µM, 3T3 cytotox 22.4µM
O=C(Nc1ccc(C(F)(F)F)cc1)N[C@H]1[C@H](O)[C@H](O)C[C@@H]1c1ccccc1	HEK293 tox inconclusive, 3T3 cytotox 79µM
Oc1ccccc1-c1cc(-c2cccnc2)c2cncn2c1	HEK293 tox 100µM, 3T3 cytotox inconclusive
O=S(=O)(N[C@H]1[C@H](O)[C@H](O)C[C@@H]1c1ccccc1)c1ccc(C(F)(F)F)cc1	none
Cc1cc(C)cc(NC(=O)c2ccc3c(c2)N(C)C2CCCCN2C3=O)c1 (stereo unspecified)	HEK293 tox inconclusive, 3T3 cytotox inconclusive, Luciferase inh inconclusive
CCN1c2cc(C(=O)Nc3ccc(C)cc3)ccc2C(=O)N2CCCCC21 (stereo unspecified)	NPR1 antag inconclusive, HEK293 tox 40µM, 3T3 cytotox 35µM
CCOc1ccccc1C(=O)N1CCC2(CC1)NC(=O)N(c1cccc(Cl)c1)N2	HEK293 tox 32µM, 3T3 cytotox inconclusive
CN1C[C@@H](NC(=O)Nc2ccc(C(F)(F)F)cc2)C[C@H]1c1nc(-c2ccc(Cl)cc2)no1	NPR1 antag inconclusive, HEK293 tox 20µM, 3T3 cytotox 8.91µM
CS(=O)(=O)N1CCC2(CC1)CC(CC(=O)N1CCC(Cc3ccccc3)CC1)CCO2 (stereo unspecified)	HEK293 tox inconclusive (no result: NPR1 antag, Luciferase inh)
COc1ccc(S(=O)(=O)N2CCc3c(C(=O)NCc4ccccn4)cccc32)cc1	NPR1 antag inconclusive, HEK293 tox 35µM, 3T3 cytotox inconclusive
O=C(Nc1ccccc1)c1nnn2c1CN(Cc1ccccc1)C(=O)CC2	3T3 cytotox 100µM
COc1ccc(Cn2c(=O)c(C(=O)N3CCN(C(C)=O)CC3)nc3cccnc32)cc1	none (no result: NPR1 antag, Luciferase inh)
COc1ccc(NC(=O)O[C@@H]2CO[C@H]3[C@@H]2OC[C@@H]3NS(=O)(=O)c2ccccc2C#N)cc1	none
O=C1NC2(CCCN(Cc3ccccc3)C2)Oc2ccccc21 (stereo unspecified)	HEK293 tox inconclusive, 3T3 cytotox inconclusive
COC(=O)[C@@H]1Cc2c([nH]c3ccccc23)[C@H]2C[C@H](NCCN3CCOCC3)C[C@@H](c3ccc(F)cc3)N21	HEK293 tox 20µM, 3T3 cytotox 25.1µM
COC(=O)[C@@H]1C[C@H](NC(=O)CCCc2cccs2)CN1C	none
O=C(NCCc1cnc[nH]1)c1cc(-c2ccccc2F)cc2c1OCCN2Cc1cccnc1	HEK293 tox inconclusive, 3T3 cytotox inconclusive
O=C(Cc1c[nH]c2ncc(-c3ccncc3)cc12)NCc1cccnc1	HEK293 tox inconclusive, 3T3 cytotox 79µM
COc1cccc(C(O)c2nc(C(=O)Nc3nc(C)cs3)c(C)o2)c1 (stereo unspecified)	NPR1 antag 18µM, HEK293 tox inconclusive, 3T3 cytotox inconclusive, Luciferase inh inconclusive
COc1ccc(CNC(=O)C[C@@H]2CCNC[C@@H]2Cc2cc(CN3CCOCC3)on2)cc1	none

Screening data as filed in PubChem BioAssay.
